JMJD2A Tudor inh: JMJD2A Tudor domain (human) inhibition; Potency, µM (highest dose often 114 µM), inactives show at the highest dose activity change, negative = inhibition, hits mostly inhibitors; O75164; 4.4% of 390,000 active; AlphaScreen JMJD2A-Tudor / H3K4me3 peptide binding; note: potency is the fitted concentration of half-maximal effect; % is set by controls: 0 for no effect and ±100 for the full control effect; nearly all actives have a fitted effect of over 50% in size
PLK1 PBD block: PLK1 (human) polo-box domain binding inhibition | P53350 | Plk1 PBD binding of FITC phosphopeptide, fluorescence polarization | Potency, µM, inactives show max response, negative = inhibition, actives largely listed as inhibitors | 2.8% of 360,000 active | AID 720504; note: potency is the fitted concentration of half-maximal effect; series mostly up to about 57 µM; % is set by controls: 0 for no effect and ±100 for the full control effect; nearly all actives have a fitted effect of over 65% in size
Target sequence (P53350 whole entry, looked up, the tested form may be a part): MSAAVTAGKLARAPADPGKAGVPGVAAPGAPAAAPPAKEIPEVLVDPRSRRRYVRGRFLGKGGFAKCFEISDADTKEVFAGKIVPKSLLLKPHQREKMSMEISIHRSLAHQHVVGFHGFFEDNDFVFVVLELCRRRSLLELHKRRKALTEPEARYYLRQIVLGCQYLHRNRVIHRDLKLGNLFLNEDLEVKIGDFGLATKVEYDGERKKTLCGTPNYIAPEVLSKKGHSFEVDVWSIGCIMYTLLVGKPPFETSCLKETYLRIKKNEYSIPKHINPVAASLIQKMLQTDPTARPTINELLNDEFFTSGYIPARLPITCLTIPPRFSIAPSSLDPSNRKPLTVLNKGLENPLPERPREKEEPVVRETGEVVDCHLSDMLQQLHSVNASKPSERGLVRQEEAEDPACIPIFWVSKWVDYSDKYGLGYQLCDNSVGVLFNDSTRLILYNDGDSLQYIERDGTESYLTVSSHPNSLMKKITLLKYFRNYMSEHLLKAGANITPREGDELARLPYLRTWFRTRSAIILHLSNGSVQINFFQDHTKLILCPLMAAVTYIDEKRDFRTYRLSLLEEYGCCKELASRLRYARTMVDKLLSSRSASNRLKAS
G9a block: G9a (human) methyltransferase inhibition | Q96KQ7 | G9a H3K9 monomethylation, AlphaScreen, 2 h | Potency, µM (top dose mostly 102 µM), for inactives: at the top dose activity, negative = inhibition, usual class: inhibitors | 8.8% of 350,000 active | AID 504332; note: potency is the fitted concentration of half-maximal effect; % is set by controls: 0 for no effect and ±100 for the full control effect; nearly all actives have a fitted effect of over 75% in size
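Step 1: enzyme (final 20 nM) with compound, 15 min RT. Step 2: substrate peptide 500 nM and SAM 20 uM, 2 h RT. Step 3: anti-H3K9me1 antibody and AlphaScreen beads, 10 min, then plate read.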
HP1b chromo inh: blocks HP1-beta chromodomain binding to methylated histone tails. AID 540317. AlphaScreen HP1-beta / biotin-H3K9me3 peptide binding. P83916. 0.56% of 390,000 active. Potency, µM (titrated, usually from 114 µM), inactives show at the highest dose activity change, negative = inhibition, most hits filed as inhibitors; note: potency is the fitted concentration of half-maximal effect; nearly all actives have a fitted effect of over 70% in size
Target sequence (P83916 whole entry, looked up): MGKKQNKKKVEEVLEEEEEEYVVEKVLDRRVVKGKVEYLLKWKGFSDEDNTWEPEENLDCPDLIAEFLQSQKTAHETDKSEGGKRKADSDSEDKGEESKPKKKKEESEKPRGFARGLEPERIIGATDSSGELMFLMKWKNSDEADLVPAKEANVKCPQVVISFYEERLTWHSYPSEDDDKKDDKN
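AlphaScreen: HP1-beta (50 nM) preformed 30 min with biotin-H3(1-18)K9me3 peptide (50 nM) in PBS pH 7.4, 0.01% Tween-20. Compound added for 30 min at RT, then streptavidin donor/nickel chelate acceptor beads (10 ug/mL) for 30 min.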
BAZ2B block: inhibitors of human BAZ2B bromodomain; Q9UIF8; AID 504333; AlphaScreen BAZ2B-H3K14Ac peptide displacement; 4.4% of 360,000 active; Potency, µM (highest dose often 114 µM), for inactives: at the highest dose activity change, negative = inhibition, most hits filed as inhibitors; note: potency is the fitted concentration of half-maximal effect; % is set by controls: 0 for no effect and ±100 for the full control effect; nearly all actives have a fitted effect of over 60% in size
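Complex of BAZ2B and biotin-H3K14Ac (50 nM apiece) forms over 30 min at RT, then faces library compounds up to 110 uM for another 30 min; AlphaScreen beads added, 20 min dark incubation, luminescence read.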
PI5P4Ka inh: PI5P4K alpha (human) kinase inhibition. 1.2% of 330,000 active. P48426. max response, %. AID 652105. PI5P4Kalpha enzyme, ADP-Glo luminescence, 60 min; stronger effect = lower value; active = max response of -50% or lower; inconclusive = between -30% and -50%; inactive = -30% or higher; note: value at the top dose of about 77 µM; % is set by controls: 0 for no effect and ±100 for the full control effect
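Human PI5P4Kalpha with substrate in 0.038 M HEPES pH 7.4, 0.28 mM EGTA, 0.1% CHAPS, 5% DMSO; reaction started with 5 microM ATP (final), 60 min at room temperature. ADP formed read by ADP-Glo luminescence.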
An asterisk follows results filed as active; ? = inconclusive; nt = not tested or not shown; [ ] = remark or other dose. A selection: hits, their analogues and other compounds. The true share with any hit is near 12%. Unless noted, calls come from the whole dose curve; as a rule, active = well fitted curve in the direction sought with a large enough effect; inconclusive = small, poorly fitted or top-dose-only effect, or another doubt; inactive = no such curve, though single readings can be large; an effect the other way counts as inactive or inconclusive.

SMILES | JMJD2A Tudor inh | PLK1 PBD block | G9a block | HP1b chromo inh | BAZ2B block | PI5P4Ka inh
Cc1cccc(N2CCN(C(=O)c3cccc(N4C(=O)C5C6C=CC(C6)C5C4=O)c3)CC2C)c1 (stereo unspecified) | -24% | -2% | -45% | 22% | -26% | -1
COc1ccc2c(c1)-c1ccccc1S(=O)(=O)N2C(C)=O | 0% | 27µM* | -1%[59 µM] | 55% | 1% | nt
O=C(Oc1ccccc1)N1CCC2(CC1)CN(c1ccccc1)C2 | nt | nt | -13%[12.7 µM] | nt | nt | nt
CN(C)c1ccc(/C=N/NC(=O)c2ccccc2)cc1 | -17% | -5% | -41% | 28% | -30% | -3
CN1CCN(c2ncc3nc(-c4ccccc4)c(=O)n(CCc4ccccc4)c3n2)CC1 | nt | nt | 30%[0.501 µM] | nt | nt | nt
CC(O)C(=O)O (stereo unspecified) | nt | nt | -19%[59 µM] | nt | nt | nt
O=C1c2cccnc2C(=O)N1c1cccc([N+](=O)[O-])c1 | ? | -15% | 5% | 32% | 56µM* | 4
CCOc1cccc(/C=N/NC(=O)c2ccc3c(c2)OCCO3)c1O | ? | ? | -6% | -15%[57 µM] | 4% | -2
CN(C)S(=O)(=O)c1cccc(-c2nnc(SCCNCCO)n2-c2ccc(F)cc2)c1 | 50µM* | -2% | ? | 21% | 79µM* | -2
Cc1ccc(C2C=C(c3ccccc3)Nc3nc(NS(C)(=O)=O)nn32)cc1 (stereo unspecified) | -5% | nt | 20µM* | 22% | 0% | nt
Cc1ccc(N(CC(=O)Nc2ccc(Cl)cc2)S(=O)(=O)c2cccc3nonc23)cc1 | ? | nt | ? | 13% | nt | nt
COc1ccc(NC(=S)NC(NC(=O)c2cccc(Cl)c2)C(Cl)(Cl)Cl)c([N+](=O)[O-])c1 (stereo unspecified) | 22µM* | -5% | ? | ? | ? | nt
O=C(O)Cc1sc(Nc2ccccc2Cl)nc1-c1ccccc1 | -19% | nt | -4%[59 µM] | 11% | -22% | nt
COC(=O)c1ccc(OCC(=O)NC2CCCCCC2)cc1 | -1% | 3% | 99% | 27% | -1% | 0
Cc1noc(NC(=O)c2ccc(F)cc2)c1C#N | -23%[11.4 µM] | -10% | -40% | 65% | -12% | -1
COCCN(C(=O)CSc1nnc(-c2ccc(C(C)(C)C)cc2)n1N)c1c(N)n(CC(C)C)c(=O)[nH]c1=O | -4% | -5% | 40µM* | 40% | 5% | 1
Cc1ccc(/C=N/Nc2ccnc3cc(Cl)ccc23)c(C)c1 | 22µM* | 27µM* | ? | -1% | ? | -82*
COc1ccc(CC(=O)Nc2c(C(=O)N3CCN(c4ccccc4OC)CC3)oc3ccccc23)cc1OC | ? | 2% | 35µM* | 9% | ? | 5
Cc1ccc(C(=O)Nc2ccc(-n3c(C)nc4ccccc4c3=O)cc2)cc1[N+](=O)[O-] | -28% | nt | 0%[59 µM] | 55% | 14% | nt
CSc1nnc(SCC(=O)Nc2ccc3[nH]c(=O)[nH]c3c2)s1 | -5% | -11% | 11%[12.7 µM] | 42% | -6% | -11
CC(C)c1[nH]nc2c1C(c1ccc(OC(=O)c3ccco3)cc1)C(C#N)=C(N)O2 (stereo unspecified) | -31% | -14% | 50µM* | 12% | -29% | nt
CC(C)(C)N1CSC(=S)N(Cc2ccccc2)C1 | -2% | ? | ? | 19% | -12% | -12
CC1(C)CCCN(C(=O)c2coc(=O)c(Br)c2)C1 | 18µM* | 11µM* | nt | -95% | 20µM* | -82*
CCN(CC)CCCNC(=S)N(Cc1cccnc1)Cc1cc2cccc(C)c2[nH]c1=O | -9% | -16% | -2% | 13% | -2% | 0
CN(C)C(=O)NC(Nc1cccc([N+](=O)[O-])c1)C(Cl)(Cl)Cl (stereo unspecified) | -20% | 30µM* | ? | -10% | 0% | -9
SMILES | JMJD2A Tudor inh | PLK1 PBD block | G9a block | HP1b chromo inh | BAZ2B block | PI5P4Ka inh
O=C(c1ccco1)N1CCN(C(=S)NCc2ccc(F)cc2)CC1 | -21% | -6% | 1% | 20% | -5% | -2
CCC(CO)Oc1cc(NCc2cccc(Cl)c2)c2ncn(C(C)C)c2c1 (stereo unspecified) | 25µM* | -20% | nt | ? | nt | 0
Cc1c(-c2ccccc2)n[nH]c1C(=O)NN | -4% | 0% | 40µM* | 36% | -24% | 3
O=C(c1ccccc1)c1c[nH]cc1-c1ccccc1 | -2% | -1% | -9%[59 µM] | 21% | 8% | nt
C=CCn1c(SCC(=O)O)nnc1-c1ccc(C(C)(C)C)cc1 | 0% | -3% | 32µM* | 54% | -2% | -16
O=C(CCSCc1cccc(Cl)c1)N1CCN(c2ccc(Cl)cc2)CC1 | -6% | nt | -4%[59 µM] | 30% | 15% | nt
N[C@@H](CO)c1cn([C@@H](Cc2cc3ccccc3[nH]2)C(=O)N2CCNCC2)nn1 | 79µM* | -13% | -6%[12.7 µM] | 27% | 50µM* | -20
CCCCN(C=O)c1c(CC)nc2c(OCC(=O)c3ccc(F)cc3)cccn12 | nt | -9% | nt | nt | nt | -5
O=C(O)/C=C/c1ccc(-c2cccc(C(F)(F)F)c2)o1 | -20% | ? | 45µM* | 48% | -1% | -8
CCC(C)NC(=O)C1c2ccccc2C(=O)N(c2ccc(OC)cc2)C1c1ccc(OC)cc1 (stereo unspecified) | 20µM* | 24µM* | 2%[59 µM] | -9% | 3% | -28
Oc1ccc(N=Nc2ccc3c(c2)OCCO3)c2cccnc12 | 20µM* | 27µM* | -47% | ? | ? | ?
COc1ccccc1/C=C/C=N/N1CCN(Cc2ccccc2)CC1 | -17% | -9% | 11µM* | 14% | 32µM* | 3
COc1ccccc1N1CCN(C(=O)c2cnn(-c3ccc(C)c(C)c3)c2C2CCN(C(=O)OC(C)(C)C)CC2)CC1 | -35% | nt | ? | 12% | -22%[57.1 µM] | nt
Cc1cc(C)cc(NC(=O)CCCn2c3ccccc3c(=O)c3ccccc32)c1 | 60% | nt | 19%[59 µM] | 125% | 57% | nt
Cc1cc(C)cc(NC(=O)CSc2nc3nc(C)cc(C)n3n2)c1 | 1% | -2% | -7%[12.7 µM] | 18% | -3% | -1
CCCC(=O)Nc1ccc(Cl)c(NC(=O)CC)c1 | ? | 27µM* | 1% | ? | 19% | -5
Cc1cc(C)nc(SCC(=O)N/N=C/c2cccn2-c2ccc(O)cc2)n1 | ? | -5% | 40µM* | -26% | ? | -10
COc1ccc(S(=O)(=O)N(CC(=O)N2CCN(c3ccccc3)CC2)c2ccccc2)cc1 | -20% | 2% | 7% | 16% | -29% | 0
CCOC(=O)C1CCCN(C(=O)c2ccc(CS(=O)(=O)c3ccc(C)cc3)o2)C1 (stereo unspecified) | ? | -27% | 50µM* | 20% | ? | ?
O=C(CN1CCc2ccccc2C1)Nc1ccc(F)cc1 | 6% | 4% | 20%[59 µM] | 33% | 2% | -4
Cc1ccc2occ(/C=N/O)c(=O)c2c1 | -2% | -16% | -6%[59 µM] | 21% | 1% | -10
CCOc1ccc(Nc2ncnc(N)n2)cc1 | -9% | -1% | -3%[12.7 µM] | 16% | -12% | nt
COc1ccc(C2=NS(=O)(=O)N(C)C(C(=O)Nc3ccc4c(c3)OCO4)=C2)cc1OC | ? | -14% | 35µM* | -7% | ? | -5
O=C(NNC(=O)c1cccc(Br)c1)Nc1ccc(Cl)cc1 | 13µM* | 21µM* | 0% | ? | -10% | -26

Bioassay records (PubChem)
